According to publication PMC9838217, “Structure of SALL4 zinc finger domain reveals link between AT-rich DNA binding and Okihiro syndrome”:
Changes are numbered by the printed parent chain.

Tests used:
Test in all cases: HT-SELEX; high values mean tight binding
Settings in all cases: protein: recombinant; vector His6-GST; dsDNA, one strand shown
SALL4 ZFC4 WT (HT-SELEX) = target: T1, SALL4 ZFC4 WT (HT-SELEX) (Mus musculus, UniProt Q8BX22 870-940)
T1 sequence: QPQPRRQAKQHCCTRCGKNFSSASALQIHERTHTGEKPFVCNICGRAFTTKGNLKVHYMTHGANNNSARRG
Summary of the method: (§1)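 DNA from a random library (1.5 µg in the first cycle, 200 ng afterwards) was incubated with purified recombinant mouse SALL4 zinc finger cluster 4, residues 870–940 (1 µg), for 10 min at room temperature in 100 µl buffer: 10 mM Tris–HCl pH 7.5, 50 mM NaCl, poly(dI-dC), DTT. Bound complexes were pulled down on Ni2+ beads, washed and PCR-amplified, and the selection was repeated for up to 6 cycles in triplicate. MiSeq reads were scanned for 6-mers, and binding signal is each canonical k-mer's read fraction as fold change over the initial random library.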

[1] = target: T2, SALL4 ZFC4 R900W (HT-SELEX) (Mus musculus, UniProt Q8BX22 870-940, R900W)
T2 sequence: T1 sequence with R31W
Summary of the method: as §1

[2] = target: T3, SALL4 ZFC4 G921D (HT-SELEX) (Mus musculus, UniProt Q8BX22 870-940, G921D)
T3 sequence: T1 sequence with G52D
Summary of the method: as §1

| Sequence | binding signal (SALL4 ZFC4 WT (HT-SELEX)) | binding signal [1] | binding signal [2] |
| --- | --- | --- | --- |
| AGGCAG | 0.306 ± 0.00652 fold-change vs cycle 0 | 0.366 ± 0.0295 fold-change vs cycle 0 | 0.484 ± 0.0834 fold-change vs cycle 0 |
| ATAGAA | 2.33 ± 0.17 fold-change vs cycle 0 | 2.13 ± 0.133 fold-change vs cycle 0 | 1.83 ± 0.226 fold-change vs cycle 0 |
| ATCTGA | 1.33 ± 0.0639 fold-change vs cycle 0 | 1.39 ± 0.0686 fold-change vs cycle 0 | 1.35 ± 0.119 fold-change vs cycle 0 |
| AACCAG | 0.772 ± 0.0439 fold-change vs cycle 0 | 0.91 ± 0.0252 fold-change vs cycle 0 | 0.941 ± 0.0329 fold-change vs cycle 0 |
| ATTGGA | 1.3 ± 0.0815 fold-change vs cycle 0 | 1.36 ± 0.0818 fold-change vs cycle 0 | 1.33 ± 0.0804 fold-change vs cycle 0 |
| CTTTAA | 1.84 ± 0.0654 fold-change vs cycle 0 | 1.95 ± 0.0889 fold-change vs cycle 0 | 1.69 ± 0.149 fold-change vs cycle 0 |
| AAATGA | 2.02 ± 0.088 fold-change vs cycle 0 | 1.91 ± 0.0687 fold-change vs cycle 0 | 1.75 ± 0.132 fold-change vs cycle 0 |
| CGTAAA | 1 ± 0.0348 fold-change vs cycle 0 | 1.08 ± 0.0147 fold-change vs cycle 0 | 1.05 ± 0.0379 fold-change vs cycle 0 |
| AATTGA | 1.92 ± 0.0967 fold-change vs cycle 0 | 1.88 ± 0.0991 fold-change vs cycle 0 | 1.75 ± 0.142 fold-change vs cycle 0 |
| AGAAGG | 0.864 ± 0.0399 fold-change vs cycle 0 | 1.05 ± 0.055 fold-change vs cycle 0 | 0.997 ± 0.0501 fold-change vs cycle 0 |
| GGTCTA | 0.681 ± 0.0386 fold-change vs cycle 0 | 0.794 ± 0.0243 fold-change vs cycle 0 | 0.8869 ± 0.005 fold-change vs cycle 0 |
| AAGTCG | 0.537 ± 0.0353 fold-change vs cycle 0 | 0.634 ± 0.0134 fold-change vs cycle 0 | 0.747 ± 0.0488 fold-change vs cycle 0 |
| GAAGCC | 0.311 ± 0.0191 fold-change vs cycle 0 | 0.3714 ± 0.00344 fold-change vs cycle 0 | 0.514 ± 0.0635 fold-change vs cycle 0 |
| TCCCGA | 0.394 ± 0.0144 fold-change vs cycle 0 | 0.445 ± 0.019 fold-change vs cycle 0 | 0.562 ± 0.0681 fold-change vs cycle 0 |
| GACCGA | 0.327 ± 0.0131 fold-change vs cycle 0 | 0.4 ± 0.0327 fold-change vs cycle 0 | 0.52 ± 0.0745 fold-change vs cycle 0 |
| CCGAAC | 0.325 ± 0.00544 fold-change vs cycle 0 | 0.387 ± 0.0114 fold-change vs cycle 0 | 0.512 ± 0.0786 fold-change vs cycle 0 |
| ATGTTG | 1.2 ± 0.026 fold-change vs cycle 0 | 1.29 ± 0.0687 fold-change vs cycle 0 | 1.28 ± 0.0984 fold-change vs cycle 0 |
| CGTACA | 0.639 ± 0.0345 fold-change vs cycle 0 | 0.729 ± 0.0226 fold-change vs cycle 0 | 0.802 ± 0.0376 fold-change vs cycle 0 |
| GTTGGA | 0.713 ± 0.0283 fold-change vs cycle 0 | 0.83 ± 0.0624 fold-change vs cycle 0 | 0.883 ± 0.0383 fold-change vs cycle 0 |
| ATTGCC | 0.502 ± 0.0233 fold-change vs cycle 0 | 0.566 ± 0.0263 fold-change vs cycle 0 | 0.699 ± 0.0539 fold-change vs cycle 0 |

| Sequence | binding signal (SALL4 ZFC4 WT (HT-SELEX)) | binding signal [1] | binding signal [2] |
| --- | --- | --- | --- |
| AGCAAT | 1.19 ± 0.0605 fold-change vs cycle 0 | 1.21 ± 0.0474 fold-change vs cycle 0 | 1.25 ± 0.111 fold-change vs cycle 0 |
| CTAGAG | 0.862 ± 0.0503 fold-change vs cycle 0 | 1 ± 0.0918 fold-change vs cycle 0 | 1.03 ± 0.068 fold-change vs cycle 0 |
| TCTGCA | 0.609 ± 0.0257 fold-change vs cycle 0 | 0.678 ± 0.019 fold-change vs cycle 0 | 0.747 ± 0.0393 fold-change vs cycle 0 |
| ATGATA | 2.72 ± 0.227 fold-change vs cycle 0 | 2.14 ± 0.0867 fold-change vs cycle 0 | 1.86 ± 0.153 fold-change vs cycle 0 |
| CAGAAC | 0.725 ± 0.0111 fold-change vs cycle 0 | 0.847 ± 0.0358 fold-change vs cycle 0 | 0.863 ± 0.0478 fold-change vs cycle 0 |
| CCAGAC | 0.368 ± 0.0286 fold-change vs cycle 0 | 0.471 ± 0.0141 fold-change vs cycle 0 | 0.553 ± 0.0511 fold-change vs cycle 0 |
| ATCCGG | 0.352 ± 0.0195 fold-change vs cycle 0 | 0.41 ± 0.0188 fold-change vs cycle 0 | 0.52 ± 0.0559 fold-change vs cycle 0 |
| AAAAGT | 1.71 ± 0.0529 fold-change vs cycle 0 | 1.76 ± 0.0934 fold-change vs cycle 0 | 1.58 ± 0.113 fold-change vs cycle 0 |
| ATCCAC | 0.828 ± 0.0223 fold-change vs cycle 0 | 0.953 ± 0.0135 fold-change vs cycle 0 | 0.986 ± 0.0515 fold-change vs cycle 0 |
| AAAATT | 3.32 ± 0.292 fold-change vs cycle 0 | 2.14 ± 0.119 fold-change vs cycle 0 | 1.94 ± 0.175 fold-change vs cycle 0 |
| CAAGAG | 0.839 ± 0.0412 fold-change vs cycle 0 | 1.03 ± 0.0313 fold-change vs cycle 0 | 1.015 ± 0.00973 fold-change vs cycle 0 |
| CTATCC | 0.843 ± 0.0485 fold-change vs cycle 0 | 0.98 ± 0.0213 fold-change vs cycle 0 | 0.977 ± 0.0393 fold-change vs cycle 0 |
| CTTGCC | 0.3123 ± 0.00236 fold-change vs cycle 0 | 0.384 ± 0.0251 fold-change vs cycle 0 | 0.501 ± 0.0709 fold-change vs cycle 0 |
| AACGAC | 0.568 ± 0.0525 fold-change vs cycle 0 | 0.668 ± 0.0478 fold-change vs cycle 0 | 0.771 ± 0.0138 fold-change vs cycle 0 |
| GTAAAA | 1.69 ± 0.0918 fold-change vs cycle 0 | 1.73 ± 0.0898 fold-change vs cycle 0 | 1.53 ± 0.125 fold-change vs cycle 0 |
| TGACCA | 0.72 ± 0.0319 fold-change vs cycle 0 | 0.823 ± 0.0121 fold-change vs cycle 0 | 0.899 ± 0.0281 fold-change vs cycle 0 |
| CCAACG | 0.347 ± 0.0246 fold-change vs cycle 0 | 0.388 ± 0.0249 fold-change vs cycle 0 | 0.505 ± 0.0781 fold-change vs cycle 0 |
| CAGTAG | 0.806 ± 0.0679 fold-change vs cycle 0 | 0.908 ± 0.0926 fold-change vs cycle 0 | 0.954 ± 0.0684 fold-change vs cycle 0 |
| AAGCGA | 0.546 ± 0.0399 fold-change vs cycle 0 | 0.616 ± 0.0449 fold-change vs cycle 0 | 0.734 ± 0.0783 fold-change vs cycle 0 |
| AAGTGC | 0.551 ± 0.0359 fold-change vs cycle 0 | 0.63 ± 0.00993 fold-change vs cycle 0 | 0.76 ± 0.0221 fold-change vs cycle 0 |

| Sequence | binding signal (SALL4 ZFC4 WT (HT-SELEX)) | binding signal [1] | binding signal [2] |
| --- | --- | --- | --- |
| AGATTG | 1.29 ± 0.0269 fold-change vs cycle 0 | 1.41 ± 0.0315 fold-change vs cycle 0 | 1.38 ± 0.0773 fold-change vs cycle 0 |
| ATAGTC | 1.25 ± 0.0415 fold-change vs cycle 0 | 1.31 ± 0.0594 fold-change vs cycle 0 | 1.33 ± 0.0589 fold-change vs cycle 0 |
| CAATAA | 2.18 ± 0.182 fold-change vs cycle 0 | 1.91 ± 0.101 fold-change vs cycle 0 | 1.73 ± 0.173 fold-change vs cycle 0 |
| ATTAAC | 2.04 ± 0.0632 fold-change vs cycle 0 | 2.1 ± 0.104 fold-change vs cycle 0 | 1.83 ± 0.178 fold-change vs cycle 0 |
| ACCCTA | 0.864 ± 0.0329 fold-change vs cycle 0 | 0.973 ± 0.0359 fold-change vs cycle 0 | 0.982 ± 0.053 fold-change vs cycle 0 |
| TATGCA | 1.19 ± 0.0704 fold-change vs cycle 0 | 1.16 ± 0.0312 fold-change vs cycle 0 | 1.15 ± 0.0173 fold-change vs cycle 0 |
| ACACTA | 1.26 ± 0.0187 fold-change vs cycle 0 | 1.3934 ± 0.0013 fold-change vs cycle 0 | 1.36 ± 0.0513 fold-change vs cycle 0 |
| GCTAAA | 0.898 ± 0.0417 fold-change vs cycle 0 | 1 ± 0.0491 fold-change vs cycle 0 | 1.03 ± 0.0278 fold-change vs cycle 0 |
| ACGAAG | 0.736 ± 0.0281 fold-change vs cycle 0 | 0.869 ± 0.0387 fold-change vs cycle 0 | 0.9 ± 0.0184 fold-change vs cycle 0 |
| ACCATC | 0.858 ± 0.0322 fold-change vs cycle 0 | 0.944 ± 0.0334 fold-change vs cycle 0 | 0.994 ± 0.0236 fold-change vs cycle 0 |
| CACAAC | 0.647 ± 0.0332 fold-change vs cycle 0 | 0.72 ± 0.018 fold-change vs cycle 0 | 0.828 ± 0.0337 fold-change vs cycle 0 |
| GATGGA | 0.878 ± 0.0295 fold-change vs cycle 0 | 0.978 ± 0.0402 fold-change vs cycle 0 | 0.97 ± 0.0258 fold-change vs cycle 0 |
| AAGTGG | 0.762 ± 0.0311 fold-change vs cycle 0 | 0.891 ± 0.0548 fold-change vs cycle 0 | 0.909 ± 0.0639 fold-change vs cycle 0 |
| AAATAC | 1.75 ± 0.12 fold-change vs cycle 0 | 1.68 ± 0.0912 fold-change vs cycle 0 | 1.59 ± 0.0866 fold-change vs cycle 0 |
| CAAACC | 0.669 ± 0.0487 fold-change vs cycle 0 | 0.765 ± 0.014 fold-change vs cycle 0 | 0.864 ± 0.0462 fold-change vs cycle 0 |
| TAGTCA | 1.26 ± 0.0279 fold-change vs cycle 0 | 1.4 ± 0.0422 fold-change vs cycle 0 | 1.34 ± 0.0704 fold-change vs cycle 0 |
| CAATCA | 1.31 ± 0.0592 fold-change vs cycle 0 | 1.41 ± 0.0553 fold-change vs cycle 0 | 1.4 ± 0.0622 fold-change vs cycle 0 |
| GCATCC | 0.382 ± 0.0508 fold-change vs cycle 0 | 0.43 ± 0.0105 fold-change vs cycle 0 | 0.551 ± 0.0913 fold-change vs cycle 0 |
| GCTTGA | 0.627 ± 0.00807 fold-change vs cycle 0 | 0.737 ± 0.0133 fold-change vs cycle 0 | 0.831 ± 0.0377 fold-change vs cycle 0 |
| AGCATG | 0.713 ± 0.0228 fold-change vs cycle 0 | 0.806 ± 0.0264 fold-change vs cycle 0 | 0.882 ± 0.0429 fold-change vs cycle 0 |
